Reference: paper PMC3218832

Target: RELA (p65) subunit of heterodimer;p52 subunit (Homo sapiens;Homo sapiens, UniProt Q04206;Q00653 1-307;4-332)
Assay: protein binding microarray; high values mean tight binding
Details: dsDNA, one strand shown

| Sequence | binding signal [z-score] |
| --- | --- |
| AGAGGTTCCCC | 1.33 |
| GGAGTTCCCCT | 2.79 |
| CGGTGCCTCCT | -0.611 |
| GAGTAAGCCCC | 0.155 |
| AGGATTTCCCT | 1.61 |
| AGGTTTATCCT | -0.905 |
| CGGTTTACCCC | 1.01 |
| GGGGGGCCCCT | 1.86 |
| CGGGTAGTCCC | 1.23 |
| GAGAATTCCCT | 1.6 |
| AAGTGCCTCCC | -0.793 |
| CAAGAGTCCCC | 1.06 |
| CGGTAACTCCC | 0.795 |
| CAATTCCTCCT | -0.609 |
| GAAATGCTCCC | -0.537 |
| GAGATACCCCT | 1.1 |
| GGGGAATTCCC | 3.73 |
| CAAGTTCCCCT | 1.77 |
| GAGTTCTTCCT | -0.734 |
| CAGAATCTCCC | 0.291 |

| Sequence | binding signal [z-score] |
| --- | --- |
| GGAATCGTCCC | 0.591 |
| AAGTATTCCCT | 0.612 |
| AGATATCTCCT | -1.03 |
| CGAAAAATCCT | -0.435 |
| AGAAGCATCCC | -0.795 |
| AGGATCACCCT | -0.525 |
| CAGGAAACCCC | 1.31 |
| AAAAGCCTCCT | -1.07 |
| CAAATGCCCCT | 1.19 |
| GGGTAACCCCT | 1.8 |
| AGAGATTTCCT | -0.389 |
| GAGGGCTCCCC | -0.108 |
| AGATTCTTCCT | -0.896 |
| GAATTAGTCCT | -0.862 |
| GAAGTGTCCCT | 1.04 |
| CAGTGAACCCC | -0.346 |
| CGGGAACCCCC | 2.46 |
| GGAGTCCTCCC | -0.463 |
| GAGAAACCCCC | 2 |

Target: RELB subunit;p50 subunit (Homo sapiens;Homo sapiens, UniProt Q01201;P19838 120-401;7-356)
Assay: as above
Details: dsDNA, one strand shown

| Sequence | binding signal [z-score] |
| --- | --- |
| AGAGGTTCCCC | 1.41 |
| GGAGTTCCCCT | 2 |
| CGGTGCCTCCT | -0.763 |
| GAGTAAGCCCC | 0.171 |
| AGGATTTCCCT | 1.58 |
| AGGTTTATCCT | -0.943 |
| CGGTTTACCCC | 0.667 |
| GGGGGGCCCCT | 1.23 |
| CGGGTAGTCCC | 0.735 |
| GAGAATTCCCT | 1.65 |
| AAGTGCCTCCC | -0.787 |
| CAAGAGTCCCC | 1.44 |
| CGGTAACTCCC | 0.459 |
| CAATTCCTCCT | -0.871 |
| GAAATGCTCCC | -0.542 |
| GAGATACCCCT | 0.817 |
| GGGGAATTCCC | 3.87 |
| CAAGTTCCCCT | 2.27 |
| GAGTTCTTCCT | -0.845 |
| CAGAATCTCCC | 0.641 |

| Sequence | binding signal [z-score] |
| --- | --- |
| GGAATCGTCCC | 0.29 |
| AAGTATTCCCT | 0.683 |
| AGATATCTCCT | -1.19 |
| CGAAAAATCCT | -0.775 |
| AGAAGCATCCC | -0.706 |
| AGGATCACCCT | -0.14 |
| CAGGAAACCCC | 0.925 |
| AAAAGCCTCCT | -1.23 |
| CAAATGCCCCT | 1.21 |
| GGGTAACCCCT | 0.672 |
| AGAGATTTCCT | -0.762 |
| GAGGGCTCCCC | 0.159 |
| AGATTCTTCCT | -0.929 |
| GAATTAGTCCT | -0.954 |
| GAAGTGTCCCT | 1.07 |
| CAGTGAACCCC | -0.298 |
| CGGGAACCCCC | 1.67 |
| GGAGTCCTCCC | -0.55 |
| GAGAAACCCCC | 1.98 |
